HT1080 IDH1KD tx: HT-1080 IDH1 knockdown cell toxicity (counter line); HT-1080 IDH1 knockdown viability, ATP luminescence, 48 h; Potency, µM (top dose mostly 46.1 µM), for the others: at the top dose activity, negative = toxicity, usual class: cytotoxic; actives 2% (n = 360,000);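 further: 0% = DMSO wells and -100% = cell-free medium wells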
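CellTiter-Glo luminescence after 48 h compound exposure at 37 degrees C of IDH1-knockdown HT-1080 cells in 5% FBS RPMI. %Activity scaled between DMSO wells and cell-free media wells, with curves fitted and assigned curve classes.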
KB-V1 cytotox: KB-V1 MDR subline cytotoxicity; actives 3.4% (n = 400,000); KB-V1 MDR cells viability, CellTiter-Glo, 72 h; Potency, µM (titrated, usually from 46.1 µM), hits mostly cytotoxic; further: nearly all actives have a fitted effect of over 60% in size
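KB-V1 MDR subline cells in DMEM (phenol-red free, 10% FBS) exposed to compounds in qHTS concentration series for 72 h at 37 degrees C. Viability read by CellTiter-Glo luminescence; concentration-effect curves fitted after normalization and correction.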
KB-3-1 cytotox: KB-3-1 parental cell cytotoxicity; Potency, µM (doses to about 46.1 µM), most hits filed as cytotoxic; KB-3-1 viability, CellTiter-Glo ATP luminescence, 72 h; AID 1347075; actives 1.4% (n = 400,000); further: nearly all actives have a fitted effect of over 60% in size
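Parental KB-3-1 viability, qHTS format: 72 h compound exposure, 37 °C; CellTiter-Glo; media-only wells and DMSO plates as controls; concentration-effect fits on corrected data.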
HT1080NT lethal: kills 2HG-producing HT-1080-NT fibrosarcoma cells; actives 1.6% (n = 360,000); AID 686970; HT-1080-NT fibrosarcoma viability, CellTiter-Glo ATP luminescence, 48 h; Potency, µM (titrated, usually from 46.1 µM), inactives show top-dose activity, negative = less viability, hits mostly cytotoxic;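 further: NT is the 2HG producing partner of a matched IDH1 knockdown line; 0% = DMSO-treated cells and -100% = media-only wells without cells; nearly all actives have a fitted effect of over 55% in size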
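Compounds were tested in concentration-response format on HT-1080-NT cells for 48 hours at 37 degrees C. Cell viability came from CellTiter-Glo luminescence; curves were classified by r2, response magnitude and activity.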
TDP1 cell CPT: growth inhibition of DT40 Tdp1-/-;hTDP1 cells with camptothecin (screen for TDP1 inhibitors); chicken DT40 Tdp1-/-;hTDP1 cells + 20 nM CPT, ATP luminescence, 48 h; Potency, µM (series often up to 46.2 µM), for inactives: top-dose activity change, negative = growth inhibition, usual class: inhibitors; actives 12% (n = 420,000); AID 686979; further: nearly all actives have a fitted effect of over 55% in size
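Chicken DT40 Tdp1-/- cells stably complemented with human TDP1 were seeded at 400 cells/well in medium containing 20 nM camptothecin, exposed to pin-transferred compounds, and grown at 37 °C for at least 48 hr. Viability was read as ATP luminescence.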
DT40 TDP1 no CPT: qHTS for Inhibitors of human tyrosyl-DNA phosphodiesterase 1 (TDP1): qHTS in cells in absence of CPT | AID 686978, 2013 | actives 15% (n = 420,000) | DT40 Tdp1-/- hTDP1 cells, no CPT, ATP luminescence, 48 h | Potency, µM (doses to about 46.2 µM), for the others: top-dose activity change, negative = growth inhibition, usual class: inhibitors; further: nearly all actives have a fitted effect of over 55% in size
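Growth of hTDP1-complemented DT40 Tdp1-knockout cells is measured by ATP luminescence after at least 48 hr compound exposure at 37 °C, with DMSO substituting for the 20 nM CPT used in the parallel screen.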
Starred values were filed as active, the others as inactive; i = inactive; ? = inconclusive; · = no result shown; ! = not active in a repeat. The list is not random: actives were taken first. Their share in the collection is about 19%. The call rests on the fitted dose curve; in most records, active means well fitted curve in the direction sought with a large enough effect; inconclusive means small, poorly fitted or top-dose-only effect, or another doubt; inactive means no such curve, though single readings can be large; an effect the other way counts as inactive or inconclusive. Unless noted, on the % scale 0 is the no-effect control and ±100 the full control effect; potency means the concentration at half of the fitted maximal effect.

SMILES	HT1080 IDH1KD tx	KB-V1 cytotox	KB-3-1 cytotox	HT1080NT lethal	TDP1 cell CPT	DT40 TDP1 no CPT
O=C(CCn1nc(-c2ccc(Cl)cc2)ccc1=O)N1CCN(c2ccc(F)cc2)CC1	-6%	i	i	-11%	?	21µM*
CCOc1ccc2nc(NC(=O)CSc3nc4cccnc4n3C)sc2c1	?	i	i	?	8.2µM*	3.3µM*
COc1cc(NC(=O)[C@@H]2CCCN(S(=O)(=O)c3cccc4cccnc34)C2)cc(OC)c1OC	-3%	i	i	-2%	10µM*	13µM*
CCc1cccc(C)c1NC(=O)Cn1ncc2c3ccccc3n(Cc3ccccc3)c2c1=O	·	i	i	·	10µM*	8.2µM*
Cc1ccc(-c2ccc(CCC(=O)O)n2-c2ccc(C(C)C)cc2)cc1	·	i	i	·	?	-18%
CCCCCC(=O)N1C[C@@H](O)[C@H](n2cc(COC(=O)c3ccccc3)nn2)C[C@@H]1c1ccccc1	-4%	i	i	-1%	?	?
CCn1c(=N)n(CC(=O)c2ccc(Cl)c(Cl)c2)c2ccccc21	23µM*	16µM*	?	?	26µM*	21µM*
O=[N+]([O-])c1cccc(NC(=S)Nc2nc(-c3ccccc3Cl)cs2)c1	18µM*	i	?	?	?	18µM*
Cc1ccc(NC(=O)c2oc3ccc(S(=O)(=O)N4CCC5(CC4)OCCO5)cc3c2C)c(C)c1	·	·	·	·	8.2µM*	6.5µM*
CS(=O)(=O)c1cccc(C(=O)Nc2ccc(S(=O)(=O)N3CCCCC3)cc2)c1	-16%	i	i	-9%	10µM*	18µM*
Cc1ccc(-c2noc(CN(C(=O)c3ccc(C(C)(C)C)cc3)C(C)C)n2)cc1	·	i	i	·	?	?
CC(=O)c1ccc(N2CCN(C(=O)CCS(=O)(=O)c3ccc(C)cc3)CC2)cc1	-2%	i	i	10%	?	15µM*
CCOc1ccc(NC(=O)Cn2c(=O)n(CC(=O)NCCc3ccccc3)c(=O)c3sccc32)cc1	·	·	·	·	-17%	-4%
CC(C)N=C1NN=C(c2ccc(Cl)c(Cl)c2)CS1	-13%	i	?	-2%	?	?
Cc1ccc(C)c(N2CCN(C(=O)C3CCN(S(=O)(=O)c4ccc5[nH]c(=O)oc5c4)CC3)CC2)c1	·	i	i	·	23µM*	26µM*
COc1ccccc1CN(Cc1ccco1)c1cnc(S(C)(=O)=O)nc1C(=O)Nc1ccccc1Cl	·	?	i	·	?	?
Nc1nc(NCCO)nc(N2CCCCCC2)c1[N+](=O)[O-]	-6%	i	i	3%	-5%	-4%
CN(C)c1nc(N)c(C#N)c(C#N)c1C#N	11%	i	i	12%	?	?
COc1ccc(-c2csc(NC(=S)NC(=O)c3cccs3)n2)cc1Br	0%	?	?	6%	?	?
CC(C)C(NS(=O)(=O)c1ccc2c(c1)oc(=O)n2C)C(=O)NCCc1ccccc1 (centres undefined)	·	i	i	·	-11%	-5%
COCCn1c(=O)[nH]c(=O)c2c(C(F)(F)F)cc(-c3cccs3)nc21	-12%	i	i	-1%	0%	-29%
COc1ccc(C(=O)N/C(=C\c2cn(S(=O)(=O)N(C)C)c3ccccc23)C(=O)N2CCN(C)CC2)cc1	-6%	i	i	-3%	-19%	20%
Oc1ccc(/C=C/c2ccc3ccccc3n2)cc1	-21%	i	?	-21%	23µM*	21µM*
COc1ccc(C(=O)NC(c2ccccc2Cl)c2cc(Cl)c3cccnc3c2O)cc1 (centres undefined)	·	·	·	·	8.2µM*	13µM*
C[C@@H]1CN([C@@H](C)CO)C(=O)CCCn2nncc2CO[C@@H]1CN(C)C(=O)Nc1ccc(N2CCN(C)CC2)cc1	5%	i	i	3%	6%	3%
SMILES	HT1080 IDH1KD tx	KB-V1 cytotox	KB-3-1 cytotox	HT1080NT lethal	TDP1 cell CPT	DT40 TDP1 no CPT
COc1ccc(-n2c(SCc3nc(-c4ccc(Cl)cc4)no3)nnc2-c2ccncc2)cc1	·	?	i	·	?	?
CN(C(=O)CCl)C1CCCc2ccccc21 (centres undefined)	?	?	5.8µM*	?	2.6µM*	2.9µM*
CCOC(=O)C1CCN(c2ncnc3c2[nH]c2cccc(OC)c23)CC1	-11%	i	i	-7%	?	26µM*
O=C(NCCc1cccs1)c1ccc(Cn2c(SCc3ccc(F)cc3)nc3cccnc32)cc1	·	i	i	·	?	21µM*
CCOc1ccc(OCC)c(NC(=O)Cn2cccc2)c1	11%	?	i	1%	2%	-27%
CCOc1cc(C(=O)Nc2ccc(-c3nc4cc(Cl)ccc4o3)cc2)cc(OCC)c1OCC	·	i	i	·	?	?
Cc1ccccc1-c1cc(NCc2ccccc2)ncn1	·	·	·	·	15µM*	21µM*
O=C(c1ccc2c(c1)CCN2S(=O)(=O)c1ccccc1)N1CCN(c2ccccc2F)CC1	-7%	i	i	-12%	-22%	-1%
Cc1nn(C)c(C)c1S(=O)(=O)N(CC(=O)Nc1ccc(F)cc1F)c1ccc(C(C)C)cc1	·	i	i	·	?	?
CN(C)c1cc(N2CCOCC2)nc(C#N)n1	8%	·	·	4%	?	?
CC(C)(C)NC(=O)c1cccc(NC(=O)c2ccc3c(c2)C(=O)N(C(C)(C)C)C3=O)c1	?	?	i	?	?	10µM*
CC(Sc1nnnn1C)C(=O)Nc1ccc2c(c1)OCCO2 (centres undefined)	29%	i	i	25%	-6%	-2%
c1ccc(C2=NNC(=NC3CC3)SC2)cc1	18µM*	i	?	?	?	18µM*
Cc1cc([N+](=O)[O-])c(C)cc1-c1ccc(/C=N/NC(=O)c2cccnc2)o1	2%	i	i	7%	16µM*	16µM*

Screens deposited in PubChem BioAssay by National Center for Advancing Translational Sciences (NCATS).
